From ChEMBL document CHEMBL1961873, “Compounds: GSK PKIS; Assays: Nanosyn kinase panel” (2012)

What was measured:
[1] = target: Tyrosine-protein kinase receptor UFO (Homo sapiens) (UniProt P30530); conditions: at 1 µM
[2] = target: Tyrosine-protein kinase Blk (Homo sapiens) (UniProt P51451); conditions: at 0.1 µM
[3] = target: Tyrosine-protein kinase Blk (Homo sapiens) (UniProt P51451); conditions: at 1 µM
[4] = target: T1, Cytoplasmic tyrosine-protein kinase BMX (Homo sapiens) (UniProt P51813); conditions: at 0.1 µM
T1 sequence (whole entry): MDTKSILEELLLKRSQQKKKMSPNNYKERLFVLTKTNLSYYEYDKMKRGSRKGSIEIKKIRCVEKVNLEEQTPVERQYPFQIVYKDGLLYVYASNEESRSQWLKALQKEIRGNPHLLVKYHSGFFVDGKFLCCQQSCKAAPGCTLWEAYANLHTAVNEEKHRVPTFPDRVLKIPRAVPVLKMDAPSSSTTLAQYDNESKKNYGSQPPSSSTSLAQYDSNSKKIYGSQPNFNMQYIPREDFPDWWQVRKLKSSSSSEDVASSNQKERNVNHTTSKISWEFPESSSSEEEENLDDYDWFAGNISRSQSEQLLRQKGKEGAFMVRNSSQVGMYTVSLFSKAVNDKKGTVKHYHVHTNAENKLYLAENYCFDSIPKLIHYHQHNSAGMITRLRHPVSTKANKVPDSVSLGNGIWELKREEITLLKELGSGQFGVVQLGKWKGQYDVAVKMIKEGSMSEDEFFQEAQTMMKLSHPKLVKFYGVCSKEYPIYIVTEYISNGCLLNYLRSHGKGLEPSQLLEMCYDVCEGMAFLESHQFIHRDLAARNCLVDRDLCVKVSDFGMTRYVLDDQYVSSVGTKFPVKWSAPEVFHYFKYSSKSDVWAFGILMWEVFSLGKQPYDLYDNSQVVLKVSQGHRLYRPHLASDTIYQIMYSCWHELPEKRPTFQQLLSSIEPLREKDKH

[5] = target: T1, Cytoplasmic tyrosine-protein kinase BMX (Homo sapiens); conditions: at 1 µM
[6] = target: Protein-tyrosine kinase 6 (Homo sapiens) (UniProt Q13882); conditions: at 0.1 µM
Sequence of Protein-tyrosine kinase 6 (Homo sapiens) (Q13882 whole entry, looked up): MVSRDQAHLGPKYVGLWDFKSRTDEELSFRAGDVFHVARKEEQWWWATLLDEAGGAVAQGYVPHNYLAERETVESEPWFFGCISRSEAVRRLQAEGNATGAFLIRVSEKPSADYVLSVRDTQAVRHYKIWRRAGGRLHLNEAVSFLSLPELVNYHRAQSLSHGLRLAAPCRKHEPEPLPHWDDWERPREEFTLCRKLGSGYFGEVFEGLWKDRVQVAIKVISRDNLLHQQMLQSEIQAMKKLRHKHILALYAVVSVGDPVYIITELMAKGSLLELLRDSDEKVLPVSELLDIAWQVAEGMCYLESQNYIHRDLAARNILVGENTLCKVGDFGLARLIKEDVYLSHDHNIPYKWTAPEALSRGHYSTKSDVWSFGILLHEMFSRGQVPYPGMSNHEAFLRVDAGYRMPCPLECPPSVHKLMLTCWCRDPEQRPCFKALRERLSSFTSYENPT

[7] = target: Protein-tyrosine kinase 6 (Homo sapiens) (UniProt Q13882); conditions: at 1 µM
[8] = target: Tyrosine-protein kinase BTK (Homo sapiens) (UniProt Q06187); conditions: at 0.1 µM
Sequence of Tyrosine-protein kinase BTK (Homo sapiens) (Q06187 whole entry): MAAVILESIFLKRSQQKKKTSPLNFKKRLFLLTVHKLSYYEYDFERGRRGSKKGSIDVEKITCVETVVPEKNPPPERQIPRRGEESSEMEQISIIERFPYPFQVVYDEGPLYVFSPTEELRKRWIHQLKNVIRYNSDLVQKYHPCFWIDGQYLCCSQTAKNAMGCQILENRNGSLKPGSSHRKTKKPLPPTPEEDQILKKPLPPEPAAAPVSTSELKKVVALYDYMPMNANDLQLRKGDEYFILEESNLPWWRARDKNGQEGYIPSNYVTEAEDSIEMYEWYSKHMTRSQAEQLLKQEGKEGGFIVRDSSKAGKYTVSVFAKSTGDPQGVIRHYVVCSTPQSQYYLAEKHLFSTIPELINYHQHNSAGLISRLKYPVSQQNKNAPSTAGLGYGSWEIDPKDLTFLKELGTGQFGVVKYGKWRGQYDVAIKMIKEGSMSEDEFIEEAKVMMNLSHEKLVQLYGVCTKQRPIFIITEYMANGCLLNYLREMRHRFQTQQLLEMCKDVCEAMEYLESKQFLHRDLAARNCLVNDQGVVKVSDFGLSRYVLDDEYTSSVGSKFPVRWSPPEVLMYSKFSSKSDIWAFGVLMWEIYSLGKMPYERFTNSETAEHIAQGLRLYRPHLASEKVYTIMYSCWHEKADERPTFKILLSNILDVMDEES

[9] = target: Tyrosine-protein kinase BTK (Homo sapiens) (UniProt Q06187); conditions: at 1 µM
[10] = target: Tyrosine-protein kinase CSK (Homo sapiens) (UniProt P41240); conditions: at 0.1 µM
Sequence of Tyrosine-protein kinase CSK (Homo sapiens) (P41240 2-450 limits assumed): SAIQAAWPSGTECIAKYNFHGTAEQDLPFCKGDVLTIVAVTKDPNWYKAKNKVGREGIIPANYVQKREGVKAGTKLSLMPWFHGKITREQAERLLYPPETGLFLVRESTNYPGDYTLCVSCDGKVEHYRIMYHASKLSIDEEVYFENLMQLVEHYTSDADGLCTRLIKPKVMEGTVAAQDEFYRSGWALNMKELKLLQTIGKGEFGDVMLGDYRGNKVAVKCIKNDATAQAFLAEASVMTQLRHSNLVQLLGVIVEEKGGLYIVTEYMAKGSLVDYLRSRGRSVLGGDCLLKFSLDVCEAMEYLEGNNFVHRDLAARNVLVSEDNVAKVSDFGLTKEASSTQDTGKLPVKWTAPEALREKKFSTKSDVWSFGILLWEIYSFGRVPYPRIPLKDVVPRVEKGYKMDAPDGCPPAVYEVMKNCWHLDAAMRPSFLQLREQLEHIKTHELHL

[11] = target: Tyrosine-protein kinase CSK (Homo sapiens) (UniProt P41240); conditions: at 1 µM
[12] = target: T2, Discoidin domain-containing receptor 2 (Homo sapiens) (UniProt Q16832); conditions: at 0.1 µM
T2 sequence (whole entry): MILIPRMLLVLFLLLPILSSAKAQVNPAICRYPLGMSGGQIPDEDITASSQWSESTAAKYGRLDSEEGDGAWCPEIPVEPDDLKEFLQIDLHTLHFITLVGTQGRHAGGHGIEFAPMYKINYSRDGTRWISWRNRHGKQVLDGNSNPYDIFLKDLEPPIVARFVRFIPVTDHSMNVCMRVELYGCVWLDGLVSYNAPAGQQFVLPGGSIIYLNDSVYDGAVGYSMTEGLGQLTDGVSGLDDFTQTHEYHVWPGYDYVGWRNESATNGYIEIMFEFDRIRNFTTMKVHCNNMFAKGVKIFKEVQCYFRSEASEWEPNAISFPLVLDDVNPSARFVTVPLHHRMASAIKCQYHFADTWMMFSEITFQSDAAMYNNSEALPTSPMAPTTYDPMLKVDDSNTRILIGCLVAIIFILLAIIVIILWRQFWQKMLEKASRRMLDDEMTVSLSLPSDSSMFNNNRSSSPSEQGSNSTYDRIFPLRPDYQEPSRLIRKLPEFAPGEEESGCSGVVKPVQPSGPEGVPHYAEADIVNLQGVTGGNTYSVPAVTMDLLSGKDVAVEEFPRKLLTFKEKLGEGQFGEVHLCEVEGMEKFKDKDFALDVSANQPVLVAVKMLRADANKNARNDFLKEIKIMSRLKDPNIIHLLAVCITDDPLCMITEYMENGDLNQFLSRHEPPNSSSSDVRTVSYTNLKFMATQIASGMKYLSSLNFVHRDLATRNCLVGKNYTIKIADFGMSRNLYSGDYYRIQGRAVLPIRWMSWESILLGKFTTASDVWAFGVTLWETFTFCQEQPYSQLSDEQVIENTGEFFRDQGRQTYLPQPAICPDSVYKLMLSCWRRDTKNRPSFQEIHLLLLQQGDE

[13] = target: T2, Discoidin domain-containing receptor 2 (Homo sapiens); conditions: at 1 µM
[14] = target: Epidermal growth factor receptor (Homo sapiens) (UniProt P00533); conditions: at 0.1 µM
Sequence of Epidermal growth factor receptor (Homo sapiens) (P00533 whole entry): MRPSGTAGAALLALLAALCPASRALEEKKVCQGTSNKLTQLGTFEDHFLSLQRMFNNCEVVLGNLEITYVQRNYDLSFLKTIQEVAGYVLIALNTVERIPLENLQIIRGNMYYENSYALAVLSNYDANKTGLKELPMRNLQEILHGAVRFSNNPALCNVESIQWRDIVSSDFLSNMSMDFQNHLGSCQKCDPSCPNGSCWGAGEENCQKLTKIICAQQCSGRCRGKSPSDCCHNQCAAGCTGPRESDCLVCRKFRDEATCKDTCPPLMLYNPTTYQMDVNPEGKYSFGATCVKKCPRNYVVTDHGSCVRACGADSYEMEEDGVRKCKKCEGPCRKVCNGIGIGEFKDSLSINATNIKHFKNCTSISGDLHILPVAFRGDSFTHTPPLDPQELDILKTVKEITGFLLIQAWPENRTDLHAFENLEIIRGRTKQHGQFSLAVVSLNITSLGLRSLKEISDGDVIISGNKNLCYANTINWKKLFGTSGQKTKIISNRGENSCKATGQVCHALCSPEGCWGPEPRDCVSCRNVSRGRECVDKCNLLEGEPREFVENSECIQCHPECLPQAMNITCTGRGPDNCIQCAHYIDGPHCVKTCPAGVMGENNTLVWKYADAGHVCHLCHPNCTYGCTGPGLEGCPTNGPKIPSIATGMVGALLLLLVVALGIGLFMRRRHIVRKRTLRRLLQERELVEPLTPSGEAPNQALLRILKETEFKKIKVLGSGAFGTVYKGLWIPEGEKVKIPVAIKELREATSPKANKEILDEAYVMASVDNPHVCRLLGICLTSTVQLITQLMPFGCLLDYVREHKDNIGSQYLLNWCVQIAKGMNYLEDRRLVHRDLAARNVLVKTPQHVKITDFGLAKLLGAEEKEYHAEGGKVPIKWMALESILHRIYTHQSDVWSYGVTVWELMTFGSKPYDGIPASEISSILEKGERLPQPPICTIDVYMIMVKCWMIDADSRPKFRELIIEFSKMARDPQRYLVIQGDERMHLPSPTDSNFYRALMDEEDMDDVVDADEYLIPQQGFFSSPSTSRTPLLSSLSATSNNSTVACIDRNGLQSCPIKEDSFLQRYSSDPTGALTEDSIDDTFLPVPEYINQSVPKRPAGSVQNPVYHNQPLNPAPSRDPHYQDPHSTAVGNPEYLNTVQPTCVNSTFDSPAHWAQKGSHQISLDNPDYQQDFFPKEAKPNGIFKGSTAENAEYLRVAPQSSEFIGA

[15] = target: Epidermal growth factor receptor (Homo sapiens) (UniProt P00533); conditions: at 1 µM
[16] = test system: Epidermal growth factor receptor (Homo sapiens), P00533 [L858R]; conditions: at 0.1 µM
[17] = test system: Epidermal growth factor receptor (Homo sapiens), P00533 [L858R]; conditions: at 1 µM
[18] = test system: Epidermal growth factor receptor (Homo sapiens), P00533 [L861Q]; conditions: at 0.1 µM
[19] = test system: Epidermal growth factor receptor (Homo sapiens), P00533 [L861Q]; conditions: at 1 µM
[20] = test system: Epidermal growth factor receptor (Homo sapiens), P00533 [T790M]; conditions: at 0.1 µM
Sequence of Epidermal growth factor receptor (Homo sapiens), P00533 [T790M] (P00533 whole entry T790M): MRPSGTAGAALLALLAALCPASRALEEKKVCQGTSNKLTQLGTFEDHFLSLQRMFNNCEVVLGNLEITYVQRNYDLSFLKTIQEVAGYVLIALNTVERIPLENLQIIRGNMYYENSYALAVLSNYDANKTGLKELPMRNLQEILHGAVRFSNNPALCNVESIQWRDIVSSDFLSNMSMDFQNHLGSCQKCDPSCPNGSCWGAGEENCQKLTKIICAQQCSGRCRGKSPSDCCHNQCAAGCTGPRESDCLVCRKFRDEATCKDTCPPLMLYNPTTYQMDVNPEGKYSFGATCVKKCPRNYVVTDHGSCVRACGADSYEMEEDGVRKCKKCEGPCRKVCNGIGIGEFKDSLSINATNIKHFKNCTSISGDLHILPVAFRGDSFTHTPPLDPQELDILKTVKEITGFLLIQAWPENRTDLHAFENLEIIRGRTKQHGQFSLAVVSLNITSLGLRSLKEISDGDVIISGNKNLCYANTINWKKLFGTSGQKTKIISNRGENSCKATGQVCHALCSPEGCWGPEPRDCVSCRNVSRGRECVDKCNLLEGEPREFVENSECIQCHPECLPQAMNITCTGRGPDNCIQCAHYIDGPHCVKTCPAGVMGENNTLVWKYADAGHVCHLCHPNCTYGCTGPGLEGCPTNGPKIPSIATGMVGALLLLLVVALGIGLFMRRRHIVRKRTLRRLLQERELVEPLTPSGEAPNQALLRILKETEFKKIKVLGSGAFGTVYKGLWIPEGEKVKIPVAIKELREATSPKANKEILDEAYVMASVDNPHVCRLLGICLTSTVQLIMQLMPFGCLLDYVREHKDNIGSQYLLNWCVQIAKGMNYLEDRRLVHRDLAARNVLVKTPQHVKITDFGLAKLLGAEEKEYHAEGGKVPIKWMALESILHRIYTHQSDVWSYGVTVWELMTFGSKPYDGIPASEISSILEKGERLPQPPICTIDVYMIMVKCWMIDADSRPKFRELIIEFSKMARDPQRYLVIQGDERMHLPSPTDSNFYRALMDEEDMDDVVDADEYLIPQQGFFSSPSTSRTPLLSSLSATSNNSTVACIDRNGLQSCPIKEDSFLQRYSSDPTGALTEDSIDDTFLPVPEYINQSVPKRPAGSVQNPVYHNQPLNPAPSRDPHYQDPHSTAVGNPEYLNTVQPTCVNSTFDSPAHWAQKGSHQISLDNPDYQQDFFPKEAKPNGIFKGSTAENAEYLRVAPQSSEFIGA

Sequence of Tyrosine-protein kinase receptor UFO (Homo sapiens) (P30530 whole entry): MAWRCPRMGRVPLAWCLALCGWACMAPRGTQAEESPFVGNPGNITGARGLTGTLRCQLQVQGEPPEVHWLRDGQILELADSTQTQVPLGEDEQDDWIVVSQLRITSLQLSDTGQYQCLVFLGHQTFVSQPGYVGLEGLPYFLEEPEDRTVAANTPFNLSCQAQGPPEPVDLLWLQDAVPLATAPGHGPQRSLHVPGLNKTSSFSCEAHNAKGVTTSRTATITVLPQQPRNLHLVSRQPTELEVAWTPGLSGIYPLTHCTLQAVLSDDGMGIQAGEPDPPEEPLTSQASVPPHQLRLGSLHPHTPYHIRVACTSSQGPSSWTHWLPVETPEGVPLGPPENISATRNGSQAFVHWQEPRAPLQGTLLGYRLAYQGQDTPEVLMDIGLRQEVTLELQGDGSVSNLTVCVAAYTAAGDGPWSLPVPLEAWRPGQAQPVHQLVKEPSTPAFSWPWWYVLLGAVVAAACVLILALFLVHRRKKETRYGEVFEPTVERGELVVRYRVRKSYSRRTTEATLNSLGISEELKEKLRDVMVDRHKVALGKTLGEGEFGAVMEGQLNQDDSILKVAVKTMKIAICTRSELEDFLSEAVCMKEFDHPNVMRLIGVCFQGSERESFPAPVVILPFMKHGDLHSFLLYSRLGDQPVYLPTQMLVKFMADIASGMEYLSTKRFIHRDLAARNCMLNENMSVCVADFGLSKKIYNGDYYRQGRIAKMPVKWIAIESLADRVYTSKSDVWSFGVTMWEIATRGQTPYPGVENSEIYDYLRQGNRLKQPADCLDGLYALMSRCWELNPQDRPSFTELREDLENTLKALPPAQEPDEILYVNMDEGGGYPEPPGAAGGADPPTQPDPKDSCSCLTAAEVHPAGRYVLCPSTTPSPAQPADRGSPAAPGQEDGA

Compound	inhibition [1] [%]	inhibition [2] [%]	inhibition [3] [%]	inhibition [4] [%]	inhibition [5] [%]	inhibition [6] [%]	inhibition [7] [%]	inhibition [8] [%]	inhibition [9] [%]	inhibition [10] [%]	inhibition [11] [%]	inhibition [12] [%]	inhibition [13] [%]	inhibition [14] [%]	inhibition [15] [%]	inhibition [16] [%]	inhibition [17] [%]	inhibition [18] [%]	inhibition [19] [%]	inhibition [20] [%]
CCn1c(-c2nonc2N)nc2cncc(C(=O)NCCNC)c21	-6.19	3.13	5.42	3.81	5.15	2.42	5.45	-1.55	0.11	3.43	4.95	1.54	2.38	0.28	5.41	4.66	6.79	4.01	2.21	2.41
COc1c(C(N)=O)cc(-c2ccc(Cl)cc2)cc1-c1ccc(S(N)(=O)=O)cc1	-6.03	1.95	3.34	4.08	6.04	3.21	4.09	-1.27	-0.85	3.55	4.45	1.62	2.64	1.55	2.79	2.2	8.48	2.27	5.74	1.41
OCCCNc1nccc(-c2c(-c3ccc(F)cc3)nn3cc(C(F)(F)F)ccc23)n1	1.31	1.06	2.83	5.93	3.3	1.91	5.03	0.07	0.45	4.06	1.58	3.25	19.3	0.97	9.16	5.62	24.6	2.61	6.62	0.96
CNC(=O)c1cncc(/C=C/c2ccccc2C)c1	-5.59	2.89	6.2	0.93	16.1	4.25	14.5	0.03	1.29	4.87	9.89	0.33	5.42	1.22	3.62	4.66	11.7	3.44	5.67	1.07
